Experimental data reported in PubChem BioAssay (EPA / NIEHS).
Values joined by “and” are separate entries in the source; they are usually repeats but may differ in a detail not shown here. Equal values may be shown once. More than one record can exist for a structure, and the calls need not agree. Active and inactive are the calls of the source. How the source made its calls: active means hit-call score of the fitted dose curve at least 0.9, where 1 is the maximum; inactive means score below 0.9.

Tests used:
[1] = read-out: Urokinase-type plasminogen activator receptor (uPAR), PLAUR (gene 5329); assay: BSK_CASM3C_uPAR: BioMAP Diversity Plus: CASM3C Assay for Urokinase-type plasminogen activator receptor (uPAR) Biomarker Activity (AID 2283054); settings: primary human coronary artery smooth muscle cells; actives raise or lower the signal;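 further: cell-surface uPAR protein level quantified by ELISA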
[2] = read-out: Vascular cell adhesion molecule 1 (VCAM1), VCAM1 (gene 7412); assay: BSK_CASM3C_VCAM1: BioMAP Diversity Plus: CASM3C Assay for Vascular cell adhesion molecule 1 (VCAM1) Biomarker Activity (AID 2283055); settings: primary human coronary artery smooth muscle cells; actives raise or lower the signal;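 further: VCAM-1 protein level quantified by ELISA on the cells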
[3] = read-out: Collagen III, COL3A1 (gene 1281); assay: BSK_hDFCGF_CollagenIII: BioMAP Diversity Plus: hDFCGF Assay for Collagen III Biomarker Activity (AID 2283056); settings: primary human foreskin fibroblasts; actives raise or lower the signal
Method in brief: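 Response relative to DMSO, fitted in both directions, reflects ELISA-measured collagen III in human primary skin fibroblasts 24 h after compound addition.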

[4] = read-out: Epidermal growth factor receptor (EGFR), EGFR (gene 1956); assay: BSK_hDFCGF_EGFR: BioMAP Diversity Plus: hDFCGF Assay for Epidermal growth factor receptor (EGFR) Biomarker Activity (AID 2283057); settings: primary human foreskin fibroblasts; actives raise or lower the signal
Method in brief: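 EGFR levels by ELISA in human dermal fibroblast cultures, 24 h post-treatment, fitted bidirectionally versus DMSO. Parallel wells stained with sulforhodamine B to detect overt cytotoxicity.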

[5] = read-out: Interleukin-8 (IL8), CXCL8 (gene 3576); assay: BSK_hDFCGF_IL8: BioMAP Diversity Plus: hDFCGF Assay for Interleukin-8 (IL8) Biomarker Activity (AID 2283058); settings: primary human foreskin fibroblasts; actives raise or lower the signal
Method in brief: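 Fibroblast monolayers (human foreskin, hDFCGF) received test chemical for 24 h before ELISA detection of IL-8; either increases or decreases relative to DMSO count as activity.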

[6] = BSK_hDFCGF_Proliferation: Cell Proliferation Assessment in the BioMAP Diversity Plus: hDFCGF Assay (AID 2283059); settings: primary human foreskin fibroblasts;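 further: curves fitted for both rise and fall of signal versus DMSO baseline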
Method in brief: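 Primary human foreskin fibroblasts, sub-confluent; […]; 10% TCA fix, 0.1% SRB stain, A560 total protein. Gain/loss fitted bidirectionally vs DMSO control.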

[7] = read-out: Macrophage colony-stimulating factor (MCSF), CSF1 (gene 1435); assay: BSK_hDFCGF_MCSF: BioMAP Diversity Plus: hDFCGF Assay for Macrophage colony-stimulating factor (MCSF) Biomarker Activity (AID 2283060); settings: primary human foreskin fibroblasts; actives raise or lower the signal
Method in brief: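 fibroblasts (human foreskin, primary), 24 h post-dose; M-CSF by ELISA; bidirectional fit, DMSO = baseline.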

[8] = read-out: TIMP metallopeptidase inhibitor 1 (TIMP1), TIMP1 (gene 7076); assay: BSK_hDFCGF_TIMP1: BioMAP Diversity Plus: hDFCGF Assay for TIMP metallopeptidase inhibitor 1 (TIMP1) Biomarker Activity (AID 2283062); settings: primary human foreskin fibroblasts; actives raise or lower the signal
Method in brief: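 Bidirectional curve fitting against DMSO baseline yielded this endpoint, based on ELISA detection of TIMP-1 in primary human foreskin fibroblasts exposed to compound for 24 h.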

[9] = read-out: Monokine induced gamma interferon (MIG), CXCL9 (gene 4283); assay: BSK_hDFCGF_MIG: BioMAP Diversity Plus: hDFCGF Assay for Monokine induced gamma interferon (MIG) Biomarker Activity (AID 2283063); settings: primary human foreskin fibroblasts; actives raise or lower the signal
Method in brief: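 Endpoint derived by bidirectional fitting relative to DMSO; MIG quantified via ELISA in primary human foreskin fibroblasts harvested 24 h after dosing.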

[10] = read-out: Matrix Metallopeptidase 1 (MMP1), MMP1 (gene 4312); assay: BSK_hDFCGF_MMP1: BioMAP Diversity Plus: hDFCGF Assay for Matrix Metallopeptidase 1 (MMP1) Biomarker Activity (AID 2283064); settings: primary human foreskin fibroblasts; actives raise or lower the signal
Method in brief: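 Human foreskin fibroblasts exposed to chemical for 24 h; MMP1 detected by ELISA, with DMSO as baseline for bidirectional fitting.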

Row | SMILES | outcome [1] | outcome [2] | outcome [3] | outcome [4] | outcome [5] | outcome [6] | outcome [7] | outcome [8] | outcome [9] | outcome [10] | AC50 [3] | AC50 [6] | AC50 [2] | AC50 [7] | AC50 [8] | AC50 [9] | AC50 [5] | AC50 [10] | AC50 [1] | AC50 [4]
1 | CO[Si](OC)(OC)c1ccccc1 | inactive | inactive | inactive | inactive | inactive | inactive | inactive | inactive | inactive | inactive |  |  |  |  |  |  |  |  |  | 
2 | CC1OC1C1CCC2(C)OC2C1 (stereo unspecified) | inactive | inactive |  | inactive | inactive | inactive | inactive | inactive | inactive | inactive | 11.4 µM (active) |  |  |  |  |  |  |  |  | 
3 | CCOc1nc(F)cc2nc(S(=O)(=O)Nc3c(Cl)cccc3C(=O)OC)nn12 | inactive | inactive | inactive | inactive | inactive | inactive | inactive | inactive | inactive | inactive |  |  |  |  |  |  |  |  |  | 
4 | C=C[Si](OC(C)=O)(OC(C)=O)OC(C)=O | inactive | inactive | inactive | inactive | inactive |  | inactive | inactive | inactive | inactive | 3.16 µM (active) | 32.4 µM (active) and 20 µM (active) |  |  |  |  |  |  |  | 
5 | O=c1c2ccccc2oc2ccccc12 | inactive | inactive | inactive | inactive | inactive | inactive | inactive | inactive | inactive | inactive |  |  |  |  |  |  |  |  |  | 
6 | CC(C)(c1cc(Br)c(OCCO)c(Br)c1)c1cc(Br)c(OCCO)c(Br)c1 | inactive |  |  | inactive | inactive |  |  |  |  | inactive | 4.6 µM (active) | 4.47 µM (active) | 6.14 µM (active) | 8.17 µM (active) | 25.4 µM (active) | 13.1 µM (active) |  |  |  | 
7 | CCOC(=O)c1ccccc1C(=C1C=C(Br)C(=O)C(Br)=C1)c1cc(Br)c(O)c(Br)c1 | inactive |  |  | inactive |  |  |  |  |  |  | 3.29 µM (active) and 3.26 µM (active) | 3.46 µM (active) and 3.43 µM (active) | 19.4 µM (active) and 23.1 µM (active) | 5.09 µM (active) and 3.85 µM (active) | 3.75 µM (active) and 3.67 µM (active) | 3.85 µM (active) and 3.76 µM (active) | 8.71 µM (active) and 8.48 µM (active) | 4.03 µM (active) and 4.34 µM (active) |  | 
8 | O=C(c1ccc(O)cc1)c1ccc(O)cc1O | inactive | inactive | inactive | inactive | inactive | inactive | inactive | inactive | inactive |  |  |  | 5.81 µM (active) |  |  |  |  | 6.99 µM (active) and 20 µM (active) |  | 
9 | c1ccc2c(c1)ccc1ncccc12 | inactive | inactive | inactive | inactive | inactive |  | inactive | inactive | inactive | inactive |  | 20 µM (active) |  |  |  |  |  |  |  | 
10 | c1ccc2c(c1)ccc1cc3c(ccc4ccccc43)cc12 | inactive | inactive | inactive | inactive | inactive | inactive | inactive | inactive | inactive | inactive |  |  |  |  |  |  |  |  |  | 
11 | O=C1CCCN1CCO | inactive | inactive | inactive | inactive | inactive | inactive | inactive | inactive | inactive | inactive |  |  |  |  |  |  |  |  |  | 
12 | C#CC1(O)CC[C@H]2[C@@H]3CCC4=CCCC[C@@H]4[C@H]3CC[C@@]21C (stereo partly specified) |  |  |  |  | inactive |  |  |  |  |  | 34.4 µM (active) | 15.1 µM (active) | 29.4 µM (active) | 30 µM (active) | 33 µM (active) | 35 µM (active) |  | 37.5 µM (active) | 20 µM (active) | 20 µM (active)
13 | CCCCC(CC)COC(=O)c1ccccc1O (stereo unspecified) | inactive | inactive |  | inactive | inactive |  |  |  |  |  | 6.81 µM (active) | 7 µM (active) |  | 13.2 µM (active) | 12.8 µM (active) | 15 µM (active) |  | 17.8 µM (active) |  | 
14 | CN1C(=O)N(C)C(O)C1O (stereo unspecified) | inactive | inactive | inactive | inactive | inactive | inactive | inactive | inactive | inactive | inactive |  |  | 0.179 µM (active) |  |  |  |  |  |  | 
15 | C=CC=CC=CCCCCC | inactive |  |  | inactive | inactive |  | inactive | inactive | inactive | inactive | 7.41 µM (active) | 7.28 µM (active) | 5 µM (active) |  |  |  |  |  |  | 
16 | O=C(Nc1ccccc1SSc1ccccc1NC(=O)c1ccccc1)c1ccccc1 |  |  | inactive | inactive | inactive | inactive | inactive | inactive | inactive | inactive |  |  | 5.16 µM (active) |  |  |  |  |  | 5.17 µM (active) | 
17 | Nc1ccc(N)c(Cl)c1 | inactive |  | inactive | inactive | inactive |  |  | inactive |  |  | 28.4 µM (active) | 9.65 µM (active) | 27.2 µM (active) and 11.1 µM (active) | 14.9 µM (active) and 16.5 µM (active) | 34.2 µM (active) | 17.2 µM (active) and 17.5 µM (active) |  | 34.5 µM (active) and 33 µM (active) |  | 21.4 µM (active)
18 | C=CC(=O)OCC(Br)CBr (stereo unspecified) |  |  |  | inactive |  |  |  |  |  |  | 5.82 µM (active) | 5.47 µM (active) | 11.4 µM (active) | 5.95 µM (active) | 11.9 µM (active) | 6.57 µM (active) | 20 µM (active) | 11.8 µM (active) | 28.9 µM (active) | 
